Shown are actives, neighbours in structure and some others; about 3.8% of the full set was active somewhere.
A549 tox: Nrf2 qHTS screen for inhibitors: counterscreen for cytotoxicity. Potency, µM (highest dose often 46 µM), inactives show at the top dose activity change, negative = cytotoxicity, hits mostly inhibitors. A549 ARE-Fluc cells, CellTiter-Fluor viability, 18-24 h. hit rate 0.16% among 390,000; further: on the % scale 0 is the no-effect control and ±100 the full control effect
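A549 ARE_Fluc cells in 5% FBS OPTI-MEM were exposed to compounds in concentration-response for 18-24 h at 37 deg C. Viability was read by CellTiter-Fluor fluorescence (Ex 405/Em 525) after 30 min, before the luciferase read.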
ATXN viability: Viability Counterscreen for Primary qHTS for Inhibitors of ATXN expression | AID 651635, 2014 | hit rate 0.49% among 400,000 | Potency, µM (doses to about 56.7 µM), hits mostly cytotoxic | S2 cells (HEK-293 line with an ATXN2-luciferase reporter) viability, CellTiter-Fluor protease fluorescence, 24 h; further: nearly all actives have a fitted effect of over 40% in size
TGFb SMAD3 inh: qHTS for Inhibitors of TGF-b; HepG2 CAGA-GFP TGF-b/SMAD3 reporter, GFP fluorescence, 18 h; TGF-beta stimulated, 500 pg/mL final; hit rate 1.2% among 410,000; Potency, µM (series often up to 46.1 µM), without a hit: top-dose activity, negative = inhibition, hits mostly inhibitors; further: on the % scale 0 is the no-effect control and ±100 the full control effect; nearly all actives have a fitted effect of over 65% in size
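Read-out: total well GFP (ex488/em500-530) summed from mean per-cell fluorescence. Cells: HEPG2 CAGA-GFP, 1% FBS DMEM, 18 h at 37 degrees C with 500 pg/mL final TGF-beta. Unstimulated wells served as the full-inhibition control; stimulated DMSO wells = 0%.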
Nrf2 inh: Nrf2 qHTS screen for inhibitors; A549 ARE-Fluc reporter, luciferase luminescence, 18-24 h; hit rate 2.1% among 360,000; Potency, µM (series often up to 46 µM), for inactives: at the highest dose activity change, negative = inhibition, usual class: inhibitors; further: on the % scale 0 is the no-effect control and ±100 the full control effect; nearly all actives have a fitted effect of over 60% in size
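Quantitative HTS in A549 cells stably bearing an antioxidant response element-firefly luciferase construct. Inhibition of Nrf2-driven transcription was scored by luminescence after 18-24 h of compound exposure at 37 °C.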
ATXN2 expr inh: Primary qHTS for Inhibitors of ATXN expression | AID 1745845, 2022 | hit rate 0.72% among 360,000 | Potency, µM (top dose mostly 57 µM), for the others: at the top dose activity change, negative = inhibition, hits mostly inhibitors | HEK-293 ATXN2-luciferase reporter, luminescence, 24 h; further: on the % scale 0 is the no-effect control and ±100 the full control effect; nearly all actives have a fitted effect of over 55% in size
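ATXN2-luciferase reporter cells (luciferase flanked by upstream and downstream ATXN2 gene portions) were treated 24 h at 37 °C with compounds at up to 57 uM. SteadyGlo luminescence gave expression; GF-AFC fluorescence gave viability.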
HepG2 tox: qHTS for Inhibitors of TGF-b: Cytotox Counterscreen; HepG2 CAGA-GFP viability, ATP luminescence, 18 h; Potency, µM (series often up to 46.1 µM), without a hit: top-dose activity change, negative = cytotoxicity, usual class: cytotoxic; hit rate 0.76% among 410,000; AID 588856, 2011
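HepG2 CAGA-GFP cells (1000/well, DMEM with 1% FBS) received compound, then TGF-beta at 500 pg/mL final, and were incubated 18 hours at 37 degrees C. Viability was read by CellTiter-Glo luminescence. Media-only wells were set as complete cell-killing and DMSO as no toxicity.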
An asterisk follows results filed as active; i = inactive; ? = inconclusive; / = no result given; ! = not active in a repeat. The call rests on the fitted dose curve; in most records, active means well fitted curve in the direction sought with a large enough effect; inconclusive means small, poorly fitted or top-dose-only effect, or another doubt; inactive means no such curve, though single readings can be large; an effect the other way counts as inactive or inconclusive. Potency means the concentration at half of the fitted maximal effect.

SMILES	A549 tox	ATXN viability	TGFb SMAD3 inh	Nrf2 inh	ATXN2 expr inh	HepG2 tox
CC(C)(C)[C@@H]1CCC(=O)N(CC[C@H](Sc2ccccc2)c2ccccc2)CC1	0%	i	?	?	?	-60%
COc1ccc(CNC(=O)CNC(C)c2ccc(F)cc2)cc1 (stereo not drawn)	0%	i	-3%	4%	0%	8%
Cc1ccc(NC(=O)Cc2ccc(-n3c(C)nc4cccnc43)cc2)c(Cl)c1	-11%	/	?	21µM*	/	-15%
O=C(Nc1cccc(-n2cnnn2)c1)c1ccc(OC(F)(F)F)cc1	0%	i	-25%	?	-7%	3%
CCCCc1ccc(NC(=S)NCCc2ccc(F)cc2)cc1	?	i	16µM*	?	-9%	-105%
CCOc1ccc2nc(C)cc(Nc3ccc4c(c3)OCCO4)c2c1	-14%	?	22µM*	-18%	?	-81%
O=C(Nc1cccc(Cl)c1)c1ccc(F)c(S(=O)(=O)N2CCN(c3ccccn3)CC2)c1	-9%	?	?	21µM*	-24%	-5%
CCOC(=O)c1ccc(N2CCN(c3ccccc3F)CC2)c(NC(=O)Nc2cccc(OC)c2)c1	-1%	i	-14%	-12%	-7%	-13%
CCOC(=O)C1=C(c2ccccc2)N=c2s/c(=C\c3cccc(O)c3)c(=O)n2C1c1cccs1 (stereo not drawn)	?	?	?	26µM*	?	14µM*
CCc1cnn2c(NCc3ccc[n+]([O-])c3)cc(N3CCCC[C@@H]3CCO)nc12	/	/	/	/	0.014µM*	/
Cc1ccccc1-c1cccc([C@@H]2C[C@H]3[C@H](CON3C)CN2Cc2ccccc2)c1	6%	i	14µM*	-7%	0%	-42%
CN(C)c1ccc(N2C(=O)CSC2=S)cc1	-1%	i	-6%	3%	-1%	-33%
Cc1ccc(S(=O)(=O)N(CC(O)Cn2c3ccccc3c3ccccc32)c2cccc(C(N)=O)c2)cc1 (stereo not drawn)	-1%	?	10µM*	-11%	?	11µM*
CCc1ccc(CN2CCC(n3nccc3NC(=O)C3CCCC3)CC2)cc1	-6%	i	1%	-3%	-5%	3%
CC1CCN(c2nc(Cl)nc(Nc3ccc([N+](=O)[O-])cc3)n2)CC1	-1%	/	-21%	6%	?	7%
Cc1noc(C)c1-c1ccc2ncnc(NCc3ccccc3F)c2c1	3%	/	/	21µM*	/	/
C=C(C)C(=O)Oc1ccc(N=Nc2ccc(C)cc2)ccc1=O	?	32µM*	?	?	?	-32%
CCc1cc(C(=O)c2ccccc2)c(N)s1	-10%	?	-17%	5%	-10%	-29%
Cc1cc(SCC(=O)c2ccc(O)c(O)c2)n2nc(C)c(-c3ccccc3)c2n1	-18%	?	18µM*	?	?	-28%
COC(=O)c1ccc(C2C=C(c3ccc(Cl)cc3)Nc3nc4ccccc4n32)cc1 (stereo not drawn)	5%	?	?	/	?	-29%
COc1ccc(CCC(=O)Nc2cccc(S(=O)(=O)N3CCCCCC3)c2)cc1	-10%	i	-23%	21µM*	-20%	-8%
Cc1cc(C(=O)CSc2nc3ccccc3[nH]2)c(C)n1CC1CCCO1 (stereo not drawn)	-9%	18µM*	?	?	?	-2%
CN(C)c1ccc(C=c2c3cc(O)ccc3n3c2cc(-c2ccccc2)[n+]3C)cc1	?	i	11µM*	18µM*	2%	-58%
CCN1CCN(Cc2ccc(NC(=O)c3ccc(C)c(NC(=O)c4cc(-c5ccc(Br)cc5)n[nH]4)c3)cc2C(F)(F)F)CC1	6%	25µM*	?	?	32µM*	-96%
CC1C(=O)Nc2ccc(S(=O)(=O)N3CCCCCC3)cc21 (stereo not drawn)	2%	i	1%	-11%	7%	4%
SMILES	A549 tox	ATXN viability	TGFb SMAD3 inh	Nrf2 inh	ATXN2 expr inh	HepG2 tox
Fc1ccc(CN2CCN(c3ncnc4scc(-c5ccccc5)c34)CC2)cc1	-3%	i	?	23µM*	?	-39%
COc1ccccc1Cc1c(-c2ccc(C)cc2)nc2ccc(Cl)cn12	/	?	-47%	/	45%	0%
CCCCOC(=O)c1c(C)oc2ccc(NS(=O)(=O)c3ccc(F)cc3C)cc12	-11%	?	14µM*	-21%	?	-106%
CN(C)Cc1nc2ccccc2c(=O)n1Cc1nc(-c2cccc([N+](=O)[O-])c2)cs1	?	i	-16%	-23%	?	-3%
CCCCNC(=O)c1onc(CSc2cccc3ccccc23)c1C(=O)O	-2%	i	?	8%	38%	-29%
Cc1ccc(NS(=O)(=O)c2c(C)[nH]c(C)c2C(=O)N2CCCCC2)cc1F	0%	i	-12%	?	-18%	-8%
COc1cccc(/C=N/NC(=O)CN(C)S(=O)(=O)c2ccccc2)c1OC	7%	i	-7%	?	11%	-21%
O=C(O)c1ccc(N/N=C/c2ccc(OC(=O)c3cccc(Cl)c3)cc2)cc1	-1%	i	-13%	?	5µM*	-68%
COc1ccc(C(=O)N2CCCC(CCC(=O)NCc3ccccc3F)C2)c(OC)n1 (stereo not drawn)	9%	i	-2%	?	5%	-4%
COc1cccc(C2CC(c3cccs3)=NN2S(C)(=O)=O)c1 (stereo not drawn)	-3%	i	3%	?	21%	4%
COC(=O)/C=C1\NCCNC1=O	-3%	i	10%	3%	1%	8%
CCOc1ccc(NC(=O)CSc2cn(CCNC(=O)c3ccccc3F)c3ccccc23)cc1	-1%	i	?	2%	0%	-26%
COc1ccc(C(=O)c2sc(Nc3ccccc3)nc2N)cc1OC	1%	/	13µM*	-9%	?	-13%
CCCCn1cnc2c(SCc3ccc(Br)cc3)nc(N)nc21	-19%	i	18%	18µM*	-18%	-23%
Clc1cccc(Cc2c(-c3cccc(Cl)c3)nc3ccc(Br)cn23)c1	/	?	14µM*	/	5%	-29%
CCOc1cc(C(=O)Nc2cc(C)ccn2)cc(OCC)c1OCC	/	i	-1%	-3%	15%	-19%
COc1cccc(C(=O)N(C)c2nnc(-c3ccncc3)s2)c1	-4%	i	-10%	-27%	2%	16%
CN(Cc1ccccc1)c1ccc(C(CC(N)=O)NC(=O)c2ccccc2)cc1[N+](=O)[O-] (stereo not drawn)	?	?	-16%	10µM*	?	-13%
